Laboratory results from PubChem BioAssay (EPA / NIEHS).
Inconclusive results are not listed. The source made the active and inactive calls. How the source made its calls, unless noted: active means hit-call score of the fitted dose curve at least 0.9, where 1 is the maximum; inactive means score below 0.9.

How the values were obtained:
[1] = ACEA_ER_80hr: ACEA Biosciences xCELLigence Real-Time Cell Analysis on Estrogen Receptor Agonism for Proliferation (AID 2282667; active means hit-call score of the fitted dose curve at least 0.9, where 1 is the maximum); settings: T47D proliferation, impedance (xCELLigence), 80 h
Outline: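 Real-time electrical impedance tracked growth of the human breast line T47D, with the 80 h post-dosing value used. Dosing spanned eight 1:4 steps down from a 100 uM final top concentration, run in duplicate.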

[2] = APR_HepG2_CellCycleArrest_24hr: Apredica 24-hour HepG2 Assay for Cell Cycle Arrest (AID 2282905); settings: imaging, actives raise or lower the signal;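 further: cell cycle arrest scored as ratio of 2N to 4N nuclear DNA content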
Outline: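 Compounds (0.39 to 200 uM, final DMSO 0.5% v/v) are applied to HepG2 cells for 24 hours; cells are then fixed, permeabilized and nuclei labeled with Hoechst 33342. Automated imaging measures DNA content, and activity is fitted in both directions against DMSO.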

[3] = APR_HepG2_NuclearSize_24hr: Apredica 24-hour HepG2 Assay for Nuclear Size (AID 2282907); settings: high-content imaging, actives raise or lower the signal
Outline: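 Nuclear size is measured by fluorescence high-content imaging of Hoechst-labelled HepG2 nuclei after 24 hr of treatment (0.39–200 uM, 0.5% DMSO). Cells are fixed in 3.7% formaldehyde before staining, and DMSO serves as the baseline for bidirectional curve fitting.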

[4] = APR_HepG2_CellLoss_24hr: Apredica 24-hour HepG2 Assay for Cell Loss (AID 2282908); settings: high-content imaging
Outline: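 Nuclear count serves as the viability measure: treated cells are fixed, permeabilized and labelled with Hoechst 33342, and six images per well are analysed to identify valid nuclei. Doses span 0.39–200 uM, and activity in either direction is scored against DMSO.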

[5] = APR_HepG2_MicrotubuleCSK_24hr: Apredica 24-hour HepG2 Assay for Microtubule CSK Stabilty (AID 2282909); settings: HepG2 microtubule cytoskeleton imaging, actives raise or lower the signal
Outline: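 Compounds were applied to HepG2 cells for 24 hours across 0.39–200 uM in duplicate, with final DMSO at 0.5% v/v. Fixed, permeabilized cells were labeled for alpha-tubulin and nuclei, and tubulin fluorescence was quantified by imaging, fitted bidirectionally against DMSO.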

[6] = APR_HepG2_MitoticArrest_24hr: Apredica 24-hour HepG2 Assay for Mitotic Arrest (AID 2282910); settings: high-content imaging, actives raise or lower the signal
Outline: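 High-content imaging of fixed HepG2 cells labeled with Hoechst 33342 and anti-phospho-histone H3, after 24 h treatment. Ten concentrations 0.39 to 200 uM in duplicate, final DMSO 0.5%; changes fitted both directions relative to DMSO.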

[7] = APR_HepG2_MitoMembPot_24hr: Apredica 24-hour HepG2 Assay for Mitochondrial Membrane Potential (AID 2282911); settings: imaging, actives raise or lower the signal
Outline: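 Cells are dosed for 24 hr across 0.39 to 200 uM with solvent held at 0.5% DMSO. They are then stained with 250 nM MitoTracker Red CMXRos for 30 min, fixed in 3.7% formaldehyde and imaged.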

[8] = APR_HepG2_MitoMass_24hr: Apredica 24-hour HepG2 Assay for Mitochondrial Mass (AID 2282912); settings: high-content imaging, actives raise or lower the signal
Outline: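 After 24 hr of treatment at 0.39 to 200 uM, HepG2 cells take up 250 nM MitoTracker Red CMXRos for 30 min and are then fixed with 3.7% formaldehyde. Per-well images are quantified, and any change in either direction is scored against solvent.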

[9] = APR_HepG2_p53Act_24hr: Apredica 24-hour HepG2 Assay for p53 Activation (AID 2282913); settings: high-content imaging, actives raise or lower the signal;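 further: p53 protein immunofluorescence averaged per cell in HepG2 with Hoechst nuclei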
Outline: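 Human HepG2 liver cells; 24 hr cpd treatment, 0.39–200 uM, 0.5% DMSO final. Fixed in 3.7% formaldehyde, permeabilized with 0.5% Triton X-100, stained with anti-p53/Cy5 plus Hoechst 33342. Six images per well at 20x; gain or loss vs DMSO.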

[10] = APR_HepG2_CellCycleArrest_72hr: Apredica 72-hour HepG2 Assay for Cell Cycle Arrest (AID 2282914); settings: high-content imaging, actives raise or lower the signal
Outline: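 Read-out is Hoechst-stained nuclear DNA content measured by automated fluorescence imaging (20x, six images per well), fitted in both directions relative to DMSO. Human HepG2 liver cells received 0.39–200 uM compound for 72 hr at 0.5% v/v DMSO.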

[11] = APR_HepG2_CellLoss_72hr: Apredica 72-hour HepG2 Assay for Cell Loss (AID 2282915); settings: high-content imaging
Outline: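 Cell number comes from Hoechst 33342-labelled nuclei, imaged at 20x after 3.7% formaldehyde fixation. Dosing was 0.39–200 uM, ten concentrations in duplicate, 0.5% DMSO final, for 72 h. Bidirectional fit relative to DMSO baseline.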

[12] = APR_HepG2_P-H2AX_72hr: Apredica 72-hour HepG2 Assay for H2AX Phosphorylation (AID 2282916); settings: imaging, actives raise or lower the signal;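 further: phospho-histone H2A.x immunostain intensity per cell marking DNA damage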
Outline: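 Human hepatoma HepG2 cells are dosed across ten concentrations (0.39 to 200 uM, 0.5% v/v DMSO) and incubated 72 hr. Phospho-histone H2A.x is then detected by antibody staining alongside c-Jun and Hoechst, and quantified by automated fluorescence imaging.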

[13] = APR_HepG2_MitoMembPot_72hr: Apredica 72-hour HepG2 Assay for Mitochondrial Membrane Potential (AID 2282917); settings: imaging, actives raise or lower the signal
Outline: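 Membrane potential read by MitoTracker Red CMXRos (250 nM, 30 min, pre-fixation) fluorescence imaging of HepG2 after 72 hr exposure. Ten concentrations, 0.39–200 uM, duplicate wells, 0.5% DMSO; fitted in both directions against DMSO baseline.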

[14] = APR_HepG2_MitoticArrest_72hr: Apredica 72-hour HepG2 Assay for Mitotic Arrest (AID 2282918); settings: high-content imaging, actives raise or lower the signal
Outline: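 Read-out is phospho-histone H3 immunofluorescence with Hoechst nuclear segmentation, imaged at 20x. Human HepG2 liver cells received ten concentrations (0.39–200 uM, final DMSO 0.5% v/v) for 72 hr before fixation. Gain or loss of signal was fitted relative to DMSO.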

[15] = APR_HepG2_MicrotubuleCSK_72hr: Apredica 72-hour HepG2 Assay for Microtubule CSK Stabilty (AID 2282919); settings: HepG2 microtubule cytoskeleton, high-content imaging, actives raise or lower the signal
Outline: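 High-content imaging of alpha-tubulin staining in fixed HepG2 cells after 72 hr treatment with ten concentrations from 0.39 to 200 uM (0.5% DMSO). Fitting was bidirectional against DMSO; taxol served as positive control.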

[16] = APR_HepG2_P-H2AX_24hr: Apredica 24-hour HepG2 Assay for H2AX Phosphorylation (AID 2282920); settings: high-content imaging, actives raise or lower the signal
Outline: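 HepG2, 24 hr, cpd 0.39–200 uM (10 conc, duplicate), DMSO 0.5% v/v final. Fix 3.7% formaldehyde, Triton X-100 permeabilize, anti-phospho-H2A.x 1:200 + Hoechst 2 ug/mL. Imaged, bidirectional fit vs DMSO.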

[17] = APR_HepG2_StressKinase_72hr: Apredica 72-hour HepG2 Assay for Stress Kinase (AID 2282921); settings: HepG2 stress kinase (phospho-c-Jun) imaging, actives raise or lower the signal
Outline: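 After a 72 h compound treatment spanning 0.39 to 200 uM, formaldehyde-fixed cells are labelled for phosphorylated c-Jun and nuclei, imaged by automated fluorescence microscopy, and activity is fitted in both directions relative to DMSO controls.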

[18] = APR_HepG2_StressKinase_24hr: Apredica 24-hour HepG2 Assay for Stress Kinase (AID 2282922); settings: HepG2 stress kinase (phospho-c-Jun) imaging, actives raise or lower the signal
Outline: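 High-content imaging of phospho-c-Jun immunofluorescence in fixed, permeabilized HepG2 cells after 24 h dosing. Ten concentrations, 0.39 to 200 uM, run in duplicate at 0.5% v/v DMSO; gain or loss of signal versus DMSO.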

[19] = APR_HepG2_p53Act_72hr: Apredica 72-hour HepG2 Assay for p53 Activation (AID 2282923); settings: high-content imaging, actives raise or lower the signal;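 further: average cellular p53 protein immunofluorescence intensity in HepG2 cells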
Outline: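 Imaging-based endpoint: after 72 hr compound exposure (up to 200 uM, 0.5% DMSO), fixed and permeabilized monolayers were labelled with anti-p53 antibody and imaged; signal change in either direction was fitted relative to DMSO controls.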

[20] = APR_HepG2_MitoMass_72hr: Apredica 72-hour HepG2 Assay for Mitochondrial Mass (AID 2282924); settings: high-content imaging, actives raise or lower the signal;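 further: MitoTracker Red CMXRos stain intensity per cell imaged as mitochondrial mass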
Outline: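 Readout is imaged MitoTracker Red (250 nM, 30 min, pre-fixation) signal, fitted bidirectionally against DMSO baseline. Human HepG2 liver cells received compound 0.39–200 uM in duplicate for 72 hr, final DMSO 0.5%.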

Measured: AC50

CCCc1ccccc1
active: [7] 61.3 µM
inactive: [1] | [2] | [3] | [4] | [5] | [6] | [8] | [9] | [10] | [11] | [12] | [13] | [14] | [15] | [16] | [17] | [18] | [19] | [20]

C[Si](C)(C)C(F)(F)C(F)(F)C(F)(F)F
inactive: [1]

OCCC(F)(F)C(F)(F)C(F)(F)C(F)(F)F
inactive: [1]

CCCCCCCC/C=C\CCCCCCCC(=O)OC[C@@H](O)[C@H]1OC[C@H](O)[C@H]1O
inactive: [1] | [2] | [3] | [4] | [5] | [6] | [7] | [8] | [9] | [10] | [11] | [12] | [13] | [14] | [15] | [16] | [17] | [18] | [19] | [20]

O=C(O)CO
inactive: [1]

FC(F)(F)COC(OCC(F)(F)F)OCC(F)(F)F
inactive: [1]

OC(CCl)CCl
inactive: [1] | [2] | [3] | [4] | [5] | [6] | [7] | [8] | [9] | [10] | [11] | [12] | [13] | [14] | [15] | [16] | [17] | [18] | [19] | [20]

OC(O)(C(F)C(O)(O)C(F)(F)F)C(F)(F)F
inactive: [1]

FC(F)=C(F)C(F)(F)C(F)(F)C(F)(F)C(F)(F)C(F)(F)C(F)(F)F
inactive: [1]

CCCCCCCCCC
inactive: [1] | [2] | [3] | [4] | [5] | [6] | [7] | [8] | [9] | [10] | [11] | [12] | [13] | [14] | [15] | [16] | [17] | [18] | [19] | [20]

CCCCOC(=O)c1ccccc1
inactive: [1] | [2] | [3] | [4] | [5] | [6] | [7] | [8] | [9] | [10] | [11] | [12] | [13] | [14] | [15] | [16] | [17] | [18] | [19] | [20]
